In PubChem BioAssay AID1085 (Emory University Molecular Libraries Screening Center, 2008) one finds inhibition data, which are given here for 53 molecules.

The term inhibition denotes the relative decrease from the control value, in per cent.

Screen size: about 220,000 compounds; about 930 (0.42%) were called active. Rule as the data show it: active = inhibition above about 50%; inactive = the rest. Shown is part of a subset that was picked to be rich in actives.

Chain of Glycoprotein 42 (Epstein-Barr virus (strain AG876)) (Q1HVG2 whole entry, looked up): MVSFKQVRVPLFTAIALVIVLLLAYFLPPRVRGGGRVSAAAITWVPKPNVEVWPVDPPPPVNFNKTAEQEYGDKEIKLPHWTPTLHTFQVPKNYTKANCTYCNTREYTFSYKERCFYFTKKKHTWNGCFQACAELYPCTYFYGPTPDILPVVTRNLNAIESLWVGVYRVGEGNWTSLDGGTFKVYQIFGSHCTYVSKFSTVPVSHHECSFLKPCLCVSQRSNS

The test has as its target Glycoprotein 42 (Epstein-Barr virus (strain AG876)) (UniProt Q1HVG2). Description: Epstein-Barr virus gp42 inhibitors, primary screen, biochemical, uHTS, fluorescence polarization (AID 1085). The conditions noted are these: Fluorescence polarization binding assay, mP read-out; stronger effect = higher value; tested at 21.74 µM. A general note: In fluorescence polarisation assays a small probe gives low polarisation when free and higher when bound to something large.
On to `Cc1ccc(S(=O)(=O)Nc2nc3ccccc3nc2N2CCc3ccccc3C2)cc1`, for which the inhibition is 8.67% (inactive).

In the case of `CCOC(=O)N1CC=C2C(C#N)=C(N)C(C#N)(C#N)[C@H](c3cccs3)[C@H]2C1`, the inhibition is 6.62% (inactive).

`Oc1[nH]c2ccc(Br)cc2c1N=Nc1nn[nH]n1`: the inhibition is -11.8% (inactive).

With `CCOC(=O)/C(C#N)=C/c1ccc(N2CCN(Cc3ccccc3)CC2)cc1`, the inhibition was 128% (active).

Regarding `c1ccc(-c2oc3ncnc(N4CCOCC4)c3c2-c2ccccc2)cc1`, the inhibition is 0.89% (inactive).

In the case of `O=C1c2cccc3c([N+](=O)[O-])ccc(c23)C(=O)N1CC1CCCO1` (stereo not drawn), the inhibition is 64.2% (active).

`COc1cc(/C=N\Nc2nc(-c3cccs3)c(NC(C)=O)s2)ccc1O`: the inhibition was -5.81% (inactive).

`Cc1occc1C(=O)N1CCCc2ccccc21`: the inhibition was -1.51% (inactive).

Consider `O=C(NCc1ccccn1)c1ccc2nc(-c3ccco3)c(-c3ccco3)nc2c1`, for which the inhibition is 33.5% (inactive).

Take `CCOc1cc(/C=C(\C#N)c2nc(-c3cccs3)c(NC(C)=O)s2)ccc1O`: the inhibition was 93.2% (active).

As for `CC(C)CNC(=O)COC(=O)c1ccccc1OCC(=O)Nc1ccc(Br)cc1`, the inhibition is -2.14% (inactive).

For `Cc1ccc(-c2cnc(NC(=O)CCC(=O)N(C)Cc3ccccc3)n2C)cc1`, the inhibition was 4.29% (inactive).

On to `O=C(N/N=C/c1ccco1)c1csc2c1CCCC2`, for which the inhibition was -15.1% (inactive).

`COc1ccc(NC(=O)COc2ccc(C(=O)OCC(=O)N(C)C3CCS(=O)(=O)C3)cc2OC)cc1` (stereo not drawn): the inhibition is -11.6% (inactive).

As to `O=C(Nc1ccc2sc3ccccc3c(=O)c2c1)c1ccccc1Cl`, the inhibition is -5.22% (inactive).

In the case of `COc1ccc(N2CCN(C(=O)/C(C#N)=C/c3ccccc3)CC2)cc1`, the inhibition is -19% (inactive).

On to `COc1ccc(/C(C)=N/NC(=O)CCC(=O)Nc2ccc(Cl)cc2Cl)c(OC)c1`, for which the inhibition is -0.68% (inactive).

In the case of `Cc1cccc(NC(=S)NC23CN4CN(CN(C4)C2)C3)c1`, the inhibition is -1.99% (inactive).

In the case of `CC(C)OC(=O)CN1C(=O)C(=O)c2ccccc21`, the inhibition is -5.73% (inactive).

Consider `CCN(CC)c1ccc2c(Nc3ccccc3)c(C=O)c(=O)oc2c1`, for which the inhibition was -27.9% (inactive).

Regarding `COc1ccc(-c2nc(CS(=O)CC(=O)NCc3cccnc3)c(C)o2)cc1OC` (stereo not drawn), the inhibition is -12.1% (inactive).

For `Cc1oc2c(c1C(=O)N1CCOCC1)C(=O)c1ccccc1C2=O`, the inhibition was -10.1% (inactive).

`O=C(Nc1cn(-c2ccccc2)nc1-c1ccccc1)c1ccccc1`: the inhibition is -10.3% (inactive).

For the molecule `CSc1ccccc1NC(=O)CN(C)CC(=O)Nc1cccc(Br)c1`, the inhibition is -0.02% (inactive).

Turning to `CCCCCCCCc1c(O)nc(-n2[nH]c(C)c(CCO)c2=O)[nH]c1=O`, the inhibition is -21.7% (inactive).

For `COC(=O)CCSc1cc([N+](=O)[O-])cc2c1c(C1OCCS1)nn2-c1ccccc1` (stereo not drawn), the inhibition was 24.1% (inactive).

In the case of `CCOC(=O)C1=C(N)N(c2ccc(C)cc2)C2=C(C(=O)CCC2)C1c1cccs1` (stereo not drawn), the inhibition was -16.1% (inactive).

For the molecule `Cc1cc(C(=O)N/N=C/c2ccc(N3CCOCC3)cc2)c(C)o1`, the inhibition was -16.3% (inactive).

Regarding `CCOC(=O)N/N=C1\CC(C)S(=O)(=O)c2ccc(Cl)cc21` (stereo not drawn), the inhibition is 0.18% (inactive).

`CCn1c(COc2ccccc2)nnc1SCC(=O)NCc1ccco1`: the inhibition was 2.39% (inactive).

`COc1ccc(-c2ccc(CNCCCN3CCOCC3)o2)cc1Cl`: the inhibition is -7.89% (inactive).

As for `O=C(N/N=C/c1ccc(OCc2ccccc2)cc1)c1ccc(O)cc1`, the inhibition was -4.07% (inactive).

Take `CCOC(=O)N1CCN(Cc2nc(Cc3cccc(C(F)(F)F)c3)no2)CC1`: the inhibition was 5.02% (inactive).

Regarding `Cc1cc2nc3c(=O)n(Cc4ccccc4)c(=O)[nH]c3nc2cc1N`, the inhibition is 135% (active).

As for `COC(=O)CCCC1=CC2=CC(=O)C(C)(OC(=O)c3cccs3)C(=O)C2=CN1c1cccc(C#N)c1` (stereo not drawn), the inhibition was 78% (active).

On to `Cc1nn(C)cc1N1C(=O)c2cccc3c(N)ccc(c23)C1=O`, for which the inhibition was 149% (active).

For `C[C@@H](NC(=O)OC(C)(C)C)c1nnc(S(=O)(=O)Cc2ccccc2)o1`, the inhibition was 0.97% (inactive).

Consider `O=S(=O)(c1cccc(C(F)(F)F)c1)N1CCN(c2cnccn2)CC1`, for which the inhibition is -12.8% (inactive).

Consider `COc1ccc(C2=CC(c3cccc(OC)c3)n3nnnc3N2)cc1` (stereo not drawn), for which the inhibition was -13.3% (inactive).

For the molecule `CC(=O)Nc1ccc(S(=O)(=O)N2CCN(C(=O)c3ccccc3F)CC2)cc1`, the inhibition is -7.73% (inactive).

`COc1ccc2nc(N3CCCC(O)C3)c(C#N)cc2c1` (stereo not drawn): the inhibition is 46.9% (inactive).

As to `Cc1cccc2cc3c(N)c(C(=O)N4CCCc5ccccc54)sc3nc12`, the inhibition is 88.5% (active).

Consider `Cc1cc(N2CCN(S(=O)(=O)c3ccc(C)c(C)c3)CC2)c2ccccc2n1`, for which the inhibition is 12.3% (inactive).

With `C=CCn1c(CSc2nc3ccccc3s2)nnc1SCC(=O)NCc1ccco1`, the inhibition is 50.6% (active).

On to `CCN(CC)S(=O)(=O)c1ccc(N2CCOCC2)c(NC(=O)C2COc3ccccc3O2)c1` (stereo not drawn), for which the inhibition was -2.58% (inactive).

On to `COc1ccc(/C=N/n2c(C)cc(C)cc2=O)cc1`, for which the inhibition is 1.02% (inactive).

As for `Cn1c(=O)c(=O)n(C)c2cc(S(=O)(=O)NCCN3CCN(c4ccccc4F)CC3)ccc21`, the inhibition was -5.54% (inactive).

Consider `COC(=O)C[n+]1cccc2ccccc21`, for which the inhibition was 128% (active).

As for `Nc1[nH]c(=S)nc2nc(-c3ccccc3)c(-c3ccccc3)nc12`, the inhibition was -1.95% (inactive).

Turning to `COc1cc(N2C(=O)CC3(CCCC3)CC2=O)cc(OC)c1OC`, the inhibition was -4.54% (inactive).

For the molecule `O=C(NC1CC1)C1=C[C@H](c2c[nH]c3ccccc23)C[C@H](OCc2ccc(CO)cc2)O1`, the inhibition is -3.29% (inactive).

As for `COc1ccc(-c2nn(C)c(=O)c3ccccc23)cc1CNC(=O)C1CCCCC1`, the inhibition is -11.8% (inactive).

With `C=CCNc1cnn(-c2ccc(C)cc2)c(=O)c1Cl`, the inhibition was 15.2% (inactive).
